# Source: PubChem BioAssay (National Center for Advancing Translational Sciences (NCATS))
# Shown are actives, neighbours in structure and some others; about 1.5% of the full set was active somewhere.
# WRN helicase inh – qHTS for Inhibitors of WRN Helicase. AID 651768, 2012. Bifunctional 3'-5' exonuclease/ATP-dependent helicase WRN (Homo sapiens), Q14191. WRN helicase unwinding, fluorescent forked duplex, kinetic. 360,000 compounds, 0.46% hits. Potency, µM (highest dose often 114 µM), for the others: top-dose activity change, negative = inhibition, most hits filed as inhibitors; also: potency is read from the fitted curve at half-maximal effect; nearly all actives have a fitted effect of over 55% in size
#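 Kinetic red-fluorescence monitoring (525/598 nm) tracks WRN helicase activity after 100 nM fluorophore-quencher forked duplex and 2 mM ATP are added to 20 nM enzyme pretreated 15 min at room temperature with compound.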
# APEX1 inh – qHTS Assay for Inhibitors of the Human Apurinic/apyrimidinic Endonuclease 1 (APE1). DNA repair nuclease/redox regulator APEX1 (Homo sapiens), P27695. recombinant APE1, TAMRA/BHQ-2 abasic DNA cleavage fluorescence. Potency, µM (doses to about 65.8 µM), for inactives: top-dose activity change, negative = inhibition, usual class: inhibitors. 350,000 compounds, 0.35% hits. AID 2517, 2012;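 also: potency is read from the fitted curve at half-maximal effect; plate controls were vehicle for no effect and reference inhibitor for full effect; nearly all actives have a fitted effect of over 55% in size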
# Target sequence (P27695 whole entry, looked up): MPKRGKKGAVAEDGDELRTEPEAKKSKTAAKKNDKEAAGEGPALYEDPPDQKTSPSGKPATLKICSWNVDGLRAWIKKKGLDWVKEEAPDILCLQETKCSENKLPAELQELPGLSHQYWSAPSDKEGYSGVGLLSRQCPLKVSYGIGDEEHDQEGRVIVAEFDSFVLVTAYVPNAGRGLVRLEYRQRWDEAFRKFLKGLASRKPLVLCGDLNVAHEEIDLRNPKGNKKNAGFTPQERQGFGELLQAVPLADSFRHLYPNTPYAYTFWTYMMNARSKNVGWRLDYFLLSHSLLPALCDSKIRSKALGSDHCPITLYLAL
#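 Measures dequenching upon AP-site incision of a 5'-TAMRA/3'-BHQ-2 THF-containing duplex, 50 nM; human APE1 0.75 nM after 15 min room-temperature exposure to compound; kinetic three-point read at one-minute spacing.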
# PI5P4K alpha inh – qHTS for Inhibitors of phosphatidylinositol 5-phosphate 4-kinase (PI5P4K). Phosphatidylinositol 5-phosphate 4-kinase type-2 alpha (Homo sapiens), P48426. PI5P4Kalpha enzyme, ADP-Glo luminescence, 60 min; hits give low values. max response, %. 330,000 compounds, 1.2% hits; active = max response of -50% or lower; inconclusive = between -30% and -50%; inactive = -30% or higher; also: value at the top dose of about 77 µM
#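 Luminescence from ADP-Glo served as readout of PI5P4Kalpha activity in a qHTS format. Reaction: enzyme, substrate, compound, ATP at 5 microM final, 60 min at RT.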
# BLM inh – qHTS Assay for Inhibitors of Bloom's syndrome helicase (BLM); RecQ-like DNA helicase BLM (Homo sapiens), P54132; recombinant BLM DNA unwinding, fluorescence dequenching; Potency, µM (highest dose often 56.1 µM), inactives show top-dose activity change, negative = inhibition, hits mostly inhibitors; 350,000 compounds, 0.2% hits;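 also: potency is read from the fitted curve at half-maximal effect; plate controls were vehicle for no effect and no enzyme for full effect; nearly all actives have a fitted effect of over 35% in size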
# RECQ1 helicase – qHTS Assay for Inhibitors of RecQ-Like Dna Helicase 1 (RECQ1); ATP-dependent DNA helicase Q1 (Homo sapiens), P46063; RECQ1 DNA unwinding, red fluorescence kinetic read; Potency, µM (highest dose often 57.3 µM), for inactives: at the highest dose activity, negative = inhibition, usual class: inhibitors; 240,000 compounds, 0.54% hits; AID 2549, 2010;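 also: potency is read from the fitted curve at half-maximal effect; plate controls were vehicle for no effect and no enzyme for full effect; nearly all actives have a fitted effect of over 30% in size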
#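 50 nM RECQ1T1 preincubated 15 min with compound in Tris pH 8.0 buffer with MgCl2, DTT, Tween-20 and 2.5 ug/ml poly(dI-dC); started with 200 nM TAMRA/BHQ-2 forked duplex and 2 mM ATP. Unwinding read as fluorescence (525/598 nm), two reads 2 h apart.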
# FEN1 inh – qHTS Assay for the Inhibitors of Human Flap endonuclease 1 (FEN1); Potency, µM (doses to about 114 µM), without a hit: at the top dose activity change, negative = inhibition, hits mostly inhibitors; P39748; Recombinant FEN1 flap cleavage, fluorescence, 15 min; AID 588795, 2011; 390,000 compounds, 0.35% hits; also: potency is read from the fitted curve at half-maximal effect; nearly all actives have a fitted effect of over 65% in size
# Target sequence (P39748 whole entry, looked up): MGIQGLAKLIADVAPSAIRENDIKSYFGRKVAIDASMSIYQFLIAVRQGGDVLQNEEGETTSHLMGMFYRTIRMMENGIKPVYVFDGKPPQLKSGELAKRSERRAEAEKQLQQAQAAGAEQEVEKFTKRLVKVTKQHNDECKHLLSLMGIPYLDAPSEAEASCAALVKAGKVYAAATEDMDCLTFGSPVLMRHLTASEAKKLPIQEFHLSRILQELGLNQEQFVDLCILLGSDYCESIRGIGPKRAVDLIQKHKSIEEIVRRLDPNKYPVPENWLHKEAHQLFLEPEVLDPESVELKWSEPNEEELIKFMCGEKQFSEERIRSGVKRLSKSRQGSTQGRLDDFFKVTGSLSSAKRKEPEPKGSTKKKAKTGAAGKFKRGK
#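 Reaction started by adding substrate (50 nM final) to 10 nM enzyme after 15 min room-temperature compound preincubation. Reads at 0 and 15 min, with data normalized and fitted to a four-parameter Hill equation.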
# * = called active by the depositor; i = inactive; ? = inconclusive; / = no result shown; ! = repeats disagree; [ ] = dose if it differs, or a comment. Unless noted, calls follow the shape of the dose curve; as a rule, active = well fitted curve in the direction sought with a large enough effect; inconclusive = small, poorly fitted or top-dose-only effect, or another doubt; inactive = no such curve, though single readings can be large; an effect the other way counts as inactive or inconclusive. Unless noted, % is scaled to controls: 0 for no effect and ±100 for the full control effect.
SMILES,WRN helicase inh,APEX1 inh,PI5P4K alpha inh,BLM inh,RECQ1 helicase,FEN1 inh
Cc1cc(C)cc(NC(=O)C(=O)NC(C)c2ccccc2)c1 (configuration not stated),/,/,/,-4.6%,/,15.0%
O=C(NNc1ccccc1F)c1sccc1Cl,/,/,/,/,/,-6.0%
O=C(CSc1nc(-c2ccc(F)cc2)nc2c1Cc1ccccc1O2)Nc1ccc(F)cc1,/,14.5%,/,/,/,/
CCc1cnc2c(c1SC(C(C)=O)C(=O)N(C)C)c(=O)n(C)c(=O)n2C (configuration not stated),/,/,/,1.7%,/,-1.8%
C1=Cc2ccccc2/C1=C\c1cccc(/C=C2\C=Cc3ccccc32)c1,/,/,/,/,/,35.5µM*
COc1ccc(N2CCN(C(=O)CSc3c4c(nc5ccc(Cl)cc35)CCCC4)CC2)cc1,/,/,/,-0.5%,/,-24.3%
CNS(=O)(=O)c1cccc(C(=O)OCC(=O)c2ccc(S(=O)(=O)N3CCCCC3)cc2)c1,-12.0%,-17.1%,-55.6*,/,/,-19.9%
COc1ccc(C2(CNC(=O)C(=O)Nc3ccccc3C)CCCC2)cc1OC,/,/,/,-2.8%,/,-21.6%
COc1ccc(NC(=S)Nc2ccc3nc(C)c(C)nc3c2)cc1,2.3%,-7.5%,-0.2,-7.3%,i,3.2%
COC(=O)c1sc(-c2ccccc2)cc1NC(=O)Nc1ccc(Cl)cc1,/,/,/,-7.6%,/,-27.3%
O=C(NCc1ccco1)c1ccc(Cn2cc([N+](=O)[O-])cn2)o1,1.5%,1.9%,/,-0.7%,1.5%,-0.7%
FC(F)(F)c1ccccc1-c1nc(N2CCOCC2)c2ccccc2n1,/,25.1µM*,/,-11.4%,-1.3%,/
CCCCCC(=O)Cc1cc(O)cc2c1C(=O)Oc1cc(O)c(C(=O)O)c(CCCCC)c1O2,44.7µM*,5.7%,-75.6*,?,15.8µM*,?
CCNc1nc(C#N)nc(N2CCCCC2)n1,/,/,/,/,/,-12.7%
O=C(Nc1ccc(F)cc1F)C(Cc1ccccc1)N1Cc2ccccc2C1=O (configuration not stated),/,/,/,-7.7%,/,-12.9%
C[n+]1cccc2cccc([O-])c21,-14.8%[11.6 µM],-0.5%,-28.8,25.1µM*,?,?
Cn1c(=O)c2c(SCC(=O)N3CCN(c4ccccc4)CC3)nc(C3CC3)nc2n(C)c1=O,-10.5%,-3.2%,2.1,-1.7%,17.8µM*,-12.5%
CCOc1ccccc1-c1c2cc(O)c(=O)cc-2oc2cc(O)c(O)cc12,89.1µM*,-2.4%,-55.1*,10µM*,-4.8%,20µM*
C=CCn1c(SCC(=O)c2ccc(O)c(O)c2)nnc1-c1cccc(Cl)c1,17.8µM*,-10.9%,-14.7,/,/,-13.6%
Cc1c(C(=O)O)sc2nc(CSc3nnc(-c4ccc(F)cc4)n3C)[nH]c(=O)c12,?,12.5%,?,-2.8%,i,-7.5%
CNC(=O)CSc1nc2sccc2c(=O)n1-c1ccccc1,-4.9%,1.5%,?,-3.6%,/,-1.5%
N=C(N)SCc1cccc2c(=O)cc(-c3ccccc3)oc12,/,/,/,/,/,50.1µM*
N#Cc1c(-c2ccc(F)cc2)cc(-c2cccnc2)nc1N,-2.4%,-2.0%,-8.9,-3.1%,-6.0%,-1.8%
Cc1ccc(C2C(C#N)=C(N)Oc3c2c(=O)n(C)c(=O)n3C)cc1 (configuration not stated),-6.2%[57.1 µM],-7.1%,-8.0,0.6%,i,1.6%
O=C1NC(=S)N(C(=O)c2ccc(F)cc2)/C1=C/c1ccccc1,-32.8%,5.8%,?,22.4µM*,-0.1%,-1.2%
SMILES,WRN helicase inh,APEX1 inh,PI5P4K alpha inh,BLM inh,RECQ1 helicase,FEN1 inh
CCN(c1ccccc1)c1ncnc2c1cnn2-c1ccc(OC)cc1,/,/,/,-3.2%,/,?
CSCCC1C(C#N)=C(N)Oc2n[nH]c(-c3cccs3)c21 (configuration not stated),-20.1%[57.1 µM],-6.0%,-64.6*,-6.4%,i,0.6%
Cc1cc(=O)[nH]c(=O)n1Cc1ccccc1,?,-1.3%,-84.4*,-1.3%,-1.5%,-5.9%
O=C(N/N=C/c1ccc([N+](=O)[O-])o1)c1cc2c(ccc3ccccc32)o1,-22.9%[11.6 µM],17.6%,-23.5,7.94µM*,-1.6%,?
N#CCSc1nc2sccc2c(=O)n1-c1ccccc1,-10.8%,10.8%,-69.7*,-3.2%,/,-5.3%
CCOC(=O)N1CCN(C(=O)CN2C(=O)/C(=C\c3cccc(OC)c3)SC2=S)CC1,/,/,/,/,/,-4.5%
N#CC1=C(N)Oc2cc(O)c(Cl)cc2C1c1cccnc1 (configuration not stated),5.4%,52.7%,-51.8*,-4.4%,/,-3.2%
Cc1ccc(C2C(C#N)=C(N)SC(N)=C2C#N)cc1,-29.1%,-4.9%,-85.0*,-5.2%,-5.4%,-4.8%
COc1cc2nc(N3CCCN(C)CC3)nc(NC3CCOCC3)c2cc1OC,/,/,/,/,/,-17.6%
CCNc1nc2[nH]c(=O)c3c(c2s1)OC(N)=C(C#N)C3c1ccc(C)cc1 (configuration not stated),-29.5%,-3.4%,-67.0*,-11.9%,-1.9%,-13.5%
Cc1ccc(NC(=O)c2cc(-n3cnnc3)ccc2Cl)cc1,-10.2%,-1.5%,/,7.4%,-0.6%,-14.2%
Nc1ccc(C(=O)O)cc1[N+](=O)[O-],-0.7%,-3.4%,0.7,0.7%,-5.3%,-1.9%
Cc1ccccc1-c1ccc(CN2C(C)C(=O)N(Cc3cn(Cc4ccco4)nn3)CCS2(=O)=O)cc1 (configuration not stated),-19.2%,/,-23.9,/,/,/
Cc1cccc(N2C(N)=NC(N)=NC23CCCCC3)c1,17.4%,1.9%,-62.7*,-5.2%,-5.6%,-0.5%
CN(C)/C=C/C(=O)c1ccc2noc(-c3ccccc3)c2c1,1.9%[11.6 µM],-12.7%,-69.6*,-4.7%,/,-10.2%
Clc1cc(Cl)c(OCC#CI)cc1Cl,/,/,/,1.7%,/,/
Cc1cc(SCC(=O)N/N=C/c2ccc(O)c(O)c2O)c(C)cc1Br,50.1µM*,?,-86.9*,-17.1%,i,39.8µM*
Cc1ccc2c(c1)C(c1ccc(F)cc1)N(C(=O)c1ccc(OC(C)C)cc1)CC(=O)N2 (configuration not stated),/,/,/,-8.3%,/,-1.4%
Cc1ccc(S(=O)(=O)Oc2ccc(N=Nc3ccc(-c4ccc(N=Nc5c(O)ccc6cc(S(=O)(=O)O)cc(S(=O)(=O)O)c56)c(C)c4)cc3C)cc2)cc1,/,35.5µM*,/,/,25.1µM*,/
COc1ccccc1CNC(=O)CCc1c(C)c2cc3c(C)coc3cc2oc1=O,/,/,/,-10.1%,/,0.0%
O=c1[nH]/c(=C/c2ccc3c(c2)OCO3)c(=O)[nH]/c1=C/c1ccc2c(c1)OCO2,/,/,/,/,/,-4.1%
CCOc1ccc(Nc2cc(C)c(C#N)c3nc4ccccc4n23)cc1,/,/,/,-3.9%,/,-0.1%
COc1ccc(OC)c(C=Cc2ccc([N+](=O)[O-])cc2)c1,-7.0%,/,5.6,/,/,/
